About 83,000 compounds went through this panel and 20% of them were active in at least one assay; those are over-represented in the sample as a whole.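 Step 1: grow cells in 96-well plates. Step 2: add test compound at a single concentration. Step 3: incubate 48 h. Step 4: record percent growth.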 Values without a mark were called inactive. Calls of active or inactive are those of the source. How the source made its calls: active means growth percent below 10; inactive means the rest.

What all share (assay): NCI-60 one-dose screen, 48 h (100 = growth as untreated, 0 = no growth, -100 = all killed)
One assay has as its system K-562 leukemia. To be noted: 10 µM unless noted.
Another assay has as its system MALME-3M melanoma. Particulars: 10 µM unless noted.
The test system of a further assay is MDA-MB-231 breast. Particulars: 10 µM unless noted.
A further assay relates to RXF 393 renal. To be noted: 10 µM unless noted.
The test system of the next assay is SF-268 CNS. Particulars: 10 µM unless noted.
The test system of the next assay is SF-295 CNS. To be noted: 10 µM unless noted.
A further assay concerns SF-539 CNS. Particulars: 10 µM unless noted.
The next assay deals with UACC-257 melanoma. To be noted: 10 µM unless noted.
The next assay concerns M14 melanoma. To be noted: 10 µM unless noted.
A further assay deals with HCT-15 colon. To be noted: 10 µM unless noted.
Another assay has as its system HT29 colon. Particulars: 10 µM unless noted.
In the next assay the test system is SNB-75 CNS. To be noted: 10 µM unless noted.
A further assay concerns SNB-19 CNS. Particulars: 10 µM unless noted.
Another assay relates to U251 CNS. Particulars: 10 µM unless noted.
In another assay the test system is PC-3 prostate. Particulars: 10 µM unless noted.
In the next assay the test system is SK-MEL-5 melanoma. To be noted: 10 µM unless noted.
The subject of another assay is UACC-62 melanoma. To be noted: 10 µM unless noted.
Another assay concerns LOX IMVI melanoma. To be noted: 10 µM unless noted.
Another assay concerns SK-MEL-28 melanoma. To be noted: 10 µM.
A further assay has as its system SK-MEL-2 melanoma. To be noted: 10 µM unless noted.

Consider `O=c1cc(-c2ccccc2)oc2cc(OCc3cn(Cc4ccc(F)cc4)nn3)cc(OCc3cn(Cc4ccc(F)cc4)nn3)c12`, for which the growth with K-562 leukemia was 45.5%; in the assay with MALME-3M melanoma, 15.2%; with MDA-MB-231 breast, 9.1% (active); with RXF 393 renal, -8.05% (active); in the assay with SF-268 CNS, 21.8%; in the assay on SF-295 CNS, 38.9%. In addition, the growth in the assay with SF-539 CNS was -10.5% (active); with UACC-257 melanoma, 46.4%; in the assay with M14 melanoma, 56.8%; in the assay on HCT-15 colon, 73.5%; in the assay with HT29 colon, 35.1%; in the assay with SNB-75 CNS, 6.29% (active). The growth in the assay with SNB-19 CNS is 12.1%; in the assay on U251 CNS it was 10.5%; in the assay with PC-3 prostate it was 36%; in the assay with SK-MEL-5 melanoma it was 17.1%; with UACC-62 melanoma, 30%; in the assay on LOX IMVI melanoma, 34.8%. The growth in the assay on SK-MEL-28 melanoma is 29.9%; with SK-MEL-2 melanoma, 48.8%.

For the compound `COc1ccc(Cn2c(Br)c3c(c2Br)-c2nc(NC(=O)c4ccc(OC)cc4)sc2CC3)cc1`, the growth in the assay on K-562 leukemia was 79.2%; with MALME-3M melanoma it was 4.4% (active); in the assay on MDA-MB-231 breast it was 52.6%; in the assay with RXF 393 renal it was 57%; in the assay on SF-268 CNS, 72%; with SF-295 CNS, 57.7%. The growth in the assay with SF-539 CNS is 52.1%; in the assay on UACC-257 melanoma, 78.5%; in the assay on M14 melanoma, 80.4%; with HCT-15 colon it was 92.8%; in the assay with HT29 colon it was 84.8%; in the assay with SNB-75 CNS, 48.2%. In addition, the growth in the assay with SNB-19 CNS was 80.1%; in the assay on U251 CNS, 67.8%; in the assay with PC-3 prostate it was 71.5%; in the assay on SK-MEL-5 melanoma it was 62.1%; in the assay on UACC-62 melanoma, 63.5%; with LOX IMVI melanoma, 80.3%. For the same compound, the figures for the growth with SK-MEL-28 melanoma and with SK-MEL-2 melanoma were 81.8% and 83.8%, respectively.

`c1ccc(CNc2nc(Nc3ccccc3)nc3ccccc23)cc1`: the growth in the assay on K-562 leukemia is 33.6%; in the assay with MALME-3M melanoma, -7.75% (active); in the assay on MDA-MB-231 breast it was 66.8%; in the assay with RXF 393 renal, 2.83% (active); in the assay on SF-268 CNS, 50.7%; with SF-295 CNS, -61.1% (active). In addition, the growth in the assay with SF-539 CNS was 40.2%; in the assay with UACC-257 melanoma, 14.4%; with M14 melanoma, 55%; in the assay on HCT-15 colon it was 72.6%; in the assay with HT29 colon, 54.5%; in the assay on SNB-75 CNS it was -6.23% (active). Also, the growth in the assay on SNB-19 CNS is 47.3%; in the assay with U251 CNS it was 29.6%; in the assay on PC-3 prostate, 19.5%; with SK-MEL-5 melanoma it was 54.8%; in the assay with UACC-62 melanoma, 27.1%; with LOX IMVI melanoma, 59.6%. Further, the values for the growth with SK-MEL-28 melanoma and in the assay with SK-MEL-2 melanoma were -35.1% (active) and 21.8%, respectively.

Regarding `CCOC(=O)C1(Cc2ccccc2)CCN(Cc2cccc(OC)c2O)CC1`, the growth was 8.73% (active) in the assay with K-562 leukemia; 12% with MALME-3M melanoma; 22.1% in the assay with MDA-MB-231 breast; -13.9% (active) in the assay with RXF 393 renal; 5.65% (active) in the assay with SF-268 CNS; -22.2% (active) with SF-295 CNS. Moreover, the growth is 5.93% (active) with SF-539 CNS; -4.96% (active) in the assay with UACC-257 melanoma; 2.78% (active) in the assay on M14 melanoma; 24% with HCT-15 colon; 22.2% in the assay with HT29 colon; 37.7% in the assay with SNB-75 CNS. Further, the growth in the assay on SNB-19 CNS is 14.9%; in the assay on U251 CNS, 3.94% (active); in the assay on PC-3 prostate, 25%; with SK-MEL-5 melanoma, -33.4% (active); in the assay with UACC-62 melanoma it was -7.92% (active); in the assay on LOX IMVI melanoma, 5.51% (active). Besides, the growth in the assay with SK-MEL-28 melanoma was 38%; in the assay with SK-MEL-2 melanoma, 9.33% (active).

Consider `COc1ccc(/C=C2\NC(=O)NC2=O)cc1O`, for which the growth was 106% in the assay on K-562 leukemia; 105% with MALME-3M melanoma; 114% in the assay with MDA-MB-231 breast; 111% with RXF 393 renal; 106% in the assay with SF-268 CNS; 94.2% with SF-295 CNS. Also, the growth is 106% in the assay with SF-539 CNS; 99.4% in the assay on UACC-257 melanoma; 89.8% in the assay on M14 melanoma; 99% with HCT-15 colon; 107% in the assay on HT29 colon; 105% with SNB-75 CNS. Besides, the growth in the assay with SNB-19 CNS is 102%; in the assay on U251 CNS, 99.2%; in the assay on PC-3 prostate, 101%; with SK-MEL-5 melanoma, 102%; in the assay with UACC-62 melanoma it was 103%; with LOX IMVI melanoma it was 95.3%. Further, the growth was 104% in the assay with SK-MEL-28 melanoma and 115% with SK-MEL-2 melanoma.

As for `Cc1cccc2c(=O)c3c(sc12)c(NCCN)nc1ccccc13`, the growth with K-562 leukemia was -45.2% (active); with MALME-3M melanoma, -74.2% (active); in the assay on MDA-MB-231 breast, -75.6% (active); with RXF 393 renal, 34.1%; with SF-268 CNS it was 6.22% (active); in the assay with SF-295 CNS, -75.3% (active). Further, the growth in the assay on SF-539 CNS was -85.7% (active); with UACC-257 melanoma, -17.6% (active); in the assay with M14 melanoma, -75.7% (active); with HCT-15 colon it was -79.9% (active); in the assay with HT29 colon, -54.9% (active); in the assay on SNB-75 CNS it was 15.2%. Further, the growth in the assay on SNB-19 CNS was -2.48% (active); in the assay on U251 CNS, -77.2% (active); with PC-3 prostate, -42.9% (active); in the assay with SK-MEL-5 melanoma it was -22.9% (active); in the assay on UACC-62 melanoma, -86.6% (active); in the assay with LOX IMVI melanoma, -92.9% (active). Also, the growth was -86.1% (active) in the assay on SK-MEL-28 melanoma and -34.9% (active) in the assay with SK-MEL-2 melanoma.

On to `Cc1ccc(S(=O)(=O)c2c(COC(=O)c3cccc(C)c3)c(-c3ccccc3)nn2C)cc1`, for which the growth is -23% (active) with K-562 leukemia; -47.5% (active) with MALME-3M melanoma; 14.3% with MDA-MB-231 breast; 93.4% in the assay on RXF 393 renal; 68.3% with SF-268 CNS; 54.7% in the assay with SF-295 CNS. In addition, the growth is 21.4% in the assay on SF-539 CNS; 83.5% in the assay with UACC-257 melanoma; 89.9% with M14 melanoma; 62.2% with HCT-15 colon; -44.5% (active) in the assay with HT29 colon; 107% with SNB-75 CNS. Further, the growth with SNB-19 CNS was 24.6%; in the assay on U251 CNS it was -32.4% (active); with PC-3 prostate, 48.5%; in the assay on SK-MEL-5 melanoma, 77.6%; with UACC-62 melanoma, 88.7%; in the assay with LOX IMVI melanoma, -22.8% (active). Besides, the results for the growth with SK-MEL-28 melanoma and in the assay with SK-MEL-2 melanoma were -68.4% (active) and 27.2%, respectively.

The record behind these values is PubChem BioAssay (NCI).
